This is part of a sample that, as a whole, favours compounds with a hit. Of some 83,000 tested, about 20% had one in any assay.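 48-hour exposure, single concentration, 96-well plates; percent growth endpoint where 0 means no net growth. Active: below 10.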 Calls of active or inactive are those of the source.
test system: RXF 393 renal; assay: NCI-60 one-dose screen, 48 h (100 = growth as untreated, 0 = no growth, -100 = all killed); conditions: 10 µM unless noted

**Q.** For `Cc1ccc(C(=O)C[n+]2cccc3c4ccccc4ccc32)cc1`, which growth is on record?
**A.** 5.94% (active)

**Q.** With `C#CCN(C)CCCOc1ccc(N(CC)C(=O)c2cc(C(C)C)c(O)cc2O)cc1Cl` as the molecule, how does the growth read?
**A.** 2.57% (active)

**Q.** How did the growth turn out when `O=C(OCCOCCO)N(c1cccc(Br)c1)c1nc(SCCN2CCOCC2)nc2c1cnn2CC(Cl)c1ccc(Br)cc1` (centres undefined) was run?
**A.** -30% (active)

**Q.** How did the growth turn out when `COc1ccc(-c2nc3ccc(-c4nnc(SCC(=O)Nc5ccc(/C(C)=N\O)cc5)o4)cc3[nH]2)cc1` was run?
**A.** -45.2% (active)

**Q.** For `Clc1ccc2c(NCCNC34CC5CC(CC(C5)C3)C4)ccnc2c1`, which growth is on record?
**A.** -86.4% (active)

**Q.** Which growth does the source give for `CCOc1ccc(-c2cc(-c3cc(C(C)C)c(O)cc3C)nn2-c2ccc(S(N)(=O)=O)cc2)cc1` here?
**A.** 38.9% (inactive)

**Q.** Which growth does the source give for `Cc1ccc(N=Nc2c(N)nn3c(-c4cc5cc(Br)ccc5oc4=O)ccnc23)cc1` here?
**A.** -3.16% (active)

**Q.** How did the growth turn out when `COc1ccc(SC2c3cc(OC)ccc3Oc3nc(N)c(C#N)c(N)c32)cc1` (centres undefined) was run?
**A.** 62% (inactive)

**Q.** `O=C1Nc2ccc(F)cc2/C1=C/C(=O)c1cc2ccccc2oc1=O` was tested. Which growth did it give?
**A.** 83.4% (inactive)

**Q.** With `COc1ccc2[nH]cc(-c3cc(N)n4nc(-c5c[nH]c6ccccc56)cc4n3)c2c1` as the molecule, how does the growth read?
**A.** -72.2% (active)

**Q.** With `O=C1Nc2cc(-c3ccc(NS(=O)(=O)c4ccc(F)c(Cl)c4)cc3)ccc2/C1=C/c1ccc[nH]1` as the molecule, how does the growth read?
**A.** 29.5% (inactive)

**Q.** Which growth does the source give for `CCOC(=O)/C(F)=C/C1CC1C1CCN(C(=O)OC(C)(C)C)CC1` (centres undefined) here?
**A.** 105% (inactive)

**Q.** With `CN1CCN(CCS(=O)(=O)Nc2cc(-c3ccc4ncnc(Nc5ccc(F)c(Cl)c5)c4c3)cnc2Cl)CC1` as the molecule, how does the growth read?
**A.** -1.07% (active)

**Q.** How did the growth turn out when `N#Cc1cc(-c2ccc3ncnc(N4CCc5cc(F)c(Cl)cc54)c3c2)cnc1N` was run?
**A.** 17.9% (inactive)

Reference: PubChem BioAssay (NCI)
